Screen size: about 5,500 compounds; about 2,000 (36%) were called active. Another 18% or so got no clear call; they are omitted. Rule as the data show it: active = normalized growth mostly below about 0.91 (no sharp cut-off); inconclusive = no clear call, values can overlap the other calls; inactive = mostly above about 0.92. This is one part of the list.
Assay: chemical genetic growth profiling, strain panel (AID 1159580);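 also: tested at 20 µM; growth read once vehicle control cultures reached saturation at 30 °C; 1 = growth at the plate median or of vehicle wells; lower values mean less growth of the strain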
Details: S. cerevisiae deletion strains, growth OD

Measured: normalized growth

O=S1OCC2C(CO1)C1(Cl)C(Cl)=C(Cl)C2(Cl)C1(Cl)Cl (centres undefined)
active: locus YDR137W, strain rgp1, stronger effect = lower value 1.17 [resistant] | locus YJL166W, strain qcr8, stronger effect = lower value 0.875
inactive: locus YAL013W, strain DEP1, stronger effect = lower value 0.973 | locus YAL021C, strain ccr4, stronger effect = lower value 0.982 | locus YAL026C, strain drs2, stronger effect = lower value 0.98 | locus YAL030W, strain snc1, stronger effect = lower value 0.993 | locus YBL061C, strain skt5, stronger effect = lower value 1 | locus YBR009C, strain hhf1, stronger effect = lower value 0.989 | locus YBR021W, strain FUR4, stronger effect = lower value 0.993 | locus YBR023C, strain chs3, stronger effect = lower value 0.987 | locus YBR171W, strain sec66, stronger effect = lower value 0.974 | locus YBR229C, strain ROT2, stronger effect = lower value 0.998 | locus YBR231C, strain swc5, stronger effect = lower value 0.992 | locus YBR279W, strain paf1, stronger effect = lower value 1 | locus YCL011C, strain gbp2, stronger effect = lower value 0.98 | locus YCL016C, strain dcc1, stronger effect = lower value 0.999 | locus YCL029C, strain bik1, stronger effect = lower value 0.972 | locus YCL061C, strain MRC1, stronger effect = lower value 0.983 | locus YCL069W, strain vba3, stronger effect = lower value 0.99 | locus YCR088W, strain abp1, stronger effect = lower value 0.98 | locus YDL005C, strain med2, stronger effect = lower value 1 | locus YDL035C, strain GPR1, stronger effect = lower value 0.983 | locus YDL040C, strain nat1, stronger effect = lower value 0.994 | locus YDL074C, strain BRE1, stronger effect = lower value 0.999 | locus YDL101C, strain DUN1, stronger effect = lower value 0.972 | locus YDL134C, strain PPH21, stronger effect = lower value 0.997 | locus YDL185W, strain tfp1, stronger effect = lower value 0.948 | locus YDL192W, strain arf1, stronger effect = lower value 0.98 | locus YDR001C, strain nth1, stronger effect = lower value 0.974 | locus YDR069C, strain doa4, stronger effect = lower value 0.973 | locus YDR101C, strain arx1, stronger effect = lower value 0.992 | locus YDR150W, strain NUM1, stronger effect = lower value 0.991 | locus YDR159W, strain sac3, stronger effect = lower value 0.893 | locus YDR162C, strain NBP2, stronger effect = lower value 0.946 | locus YDR195W, strain ref2 1.04 | locus YDR297W, strain sur2, stronger effect = lower value 0.983 | locus YDR318W, strain mcm21, stronger effect = lower value 0.973 | locus YDR334W, strain swr1, stronger effect = lower value 0.99 | locus YDR335W, strain msn5, stronger effect = lower value 0.995 | locus YDR388W, stronger effect = lower value 0.981 | locus YDR392W, strain spt3, stronger effect = lower value 0.823 | locus YDR502C, strain sam2, stronger effect = lower value 0.96 | locus YEL003W, strain gim4, stronger effect = lower value 0.931 | locus YEL037C, strain rad23, stronger effect = lower value 1 | locus YEL061C, strain CIN8 (second series), stronger effect = lower value 0.983 | locus YEL061C, strain CIN8, stronger effect = lower value 0.992 | locus YER015W, strain faa2, stronger effect = lower value 0.993 | locus YER016W, strain bim1, stronger effect = lower value 0.991 | locus YER110C, stronger effect = lower value 0.986 | locus YER111C, strain swi4, stronger effect = lower value 0.997 | locus YER155C, strain BEM2 (second series), stronger effect = lower value 0.988 | locus YER155C, strain BEM2, stronger effect = lower value 0.973 | locus YER167W, strain BCK2, stronger effect = lower value 0.966 | locus YFR010W, strain ubp6, stronger effect = lower value 0.984 | locus YGL078C, strain dbp3, stronger effect = lower value 0.968 | locus YGL086W, strain mad1, stronger effect = lower value 0.975 | locus YGL167C, strain pmr1, stronger effect = lower value 0.989 | locus YGL173C, strain kem1, stronger effect = lower value 0.992 | locus YGL227W, strain vid30, stronger effect = lower value 0.987 | locus YGL240W, strain doc1, stronger effect = lower value 0.988 | locus YGL248W, strain PDE1, stronger effect = lower value 1.01 | locus YGL253W, strain hxk2, stronger effect = lower value 0.987 | locus YGR078C, strain PAC10, stronger effect = lower value 0.97 | locus YGR135W, strain pre9, stronger effect = lower value 0.978 | locus YGR229C, strain SMI1, stronger effect = lower value 0.992 | locus YGR252W, strain gcn5, stronger effect = lower value 0.984 | locus YHR013C, strain ard1, stronger effect = lower value 0.862 | locus YHR027C, strain rpn1, stronger effect = lower value 0.996 | locus YHR030C, strain SLT2, stronger effect = lower value 0.979 | locus YHR079C, strain IRE1 (second series), stronger effect = lower value 0.977 | locus YHR094C, strain hxt1, stronger effect = lower value 0.971 | locus YHR129C, strain ARP1, stronger effect = lower value 1.01 | locus YHR142W, strain chs7, stronger effect = lower value 0.971 | locus YHR200W, strain rpn10, stronger effect = lower value 0.972 | locus YIL066C, strain RNR3, stronger effect = lower value 0.966 | locus YIL073C, strain SPO22, stronger effect = lower value 0.887 | locus YIL125W, strain kgd1, stronger effect = lower value 0.982 | locus YIR030C, strain dcg1, stronger effect = lower value 0.98 | locus YJL092W, strain hpr5, stronger effect = lower value 0.987 | locus YJL095W, strain BCK1 (second series), stronger effect = lower value 1.01 | locus YJL095W, strain BCK1, stronger effect = lower value 0.999 | locus YJL115W, strain asf1, stronger effect = lower value 0.977 | locus YJL129C, strain trk1, stronger effect = lower value 0.888 | locus YJL134W, strain LCB3, stronger effect = lower value 0.966 | locus YJL154C, strain vps35, stronger effect = lower value 0.983 | locus YJL164C, strain tpk1, stronger effect = lower value 0.942 | locus YJL168C, strain set2, stronger effect = lower value 0.974 | locus YJL187C, strain SWE1 (second series), stronger effect = lower value 0.979 | locus YJL187C, strain SWE1, stronger effect = lower value 0.995

Reference: PubChem BioAssay AID1159580 (chemical genetic matrix, 2015)
